The source of these data is PubChem BioAssay (NCATS).

Results filed as inconclusive are left out. Unmarked numbers belong to inactive results. Active and inactive are the calls of the source. The call rests on the fitted dose curve; in most records, active means well fitted inhibition curve with a large enough effect; inconclusive means small, poorly fitted or top-dose-only effect; inactive means flat fitted curve, though single readings scatter.

One assay has as its system CRL-7250. As to the kind of experiment: Cytotoxic Profiling of Annotated Libraries Using Quantitative High-Throughput Screening (AID 1296008). Further: potency means the concentration at half of the fitted maximal effect. On max response: on the % scale 0 is the no-effect control and ±100 the full control effect. To be noted: Five cell lines viability, CellTiter-Glo ATP luminescence, 48-72 h; max response: active compounds read low. The procedure, abridged:
(§1)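 Compounds were pin-transferred onto cells and incubated 48 or 72 hr at 37 degree Celsius, 95% humidity. CellTiter-Glo was added, plates sat 10 min at room temperature, then ATP-coupled luminescence was imaged as the viability read-out.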
In general terms: Cellular ATP, detected with luciferase, serves as a proxy for viable cell number.

A further assay deals with HEK293. Described as above. To be noted: Five cell lines viability, CellTiter-Glo ATP luminescence, 48-72 h; max response: active compounds read low. The procedure, abridged: as §1
Assay [1] concerns HaCat. The assay is described as above. Particulars: Five cell lines viability, CellTiter-Glo ATP luminescence, 48-72 h; max response: active compounds read low. The procedure, abridged:
as §1

The next assay deals with NIH3T3. Described as above. Particulars: Five cell lines viability, CellTiter-Glo ATP luminescence, 48-72 h; max response: active compounds read low. The essentials: as §1
The test system of assay [2] is HACAT. As to the kind of experiment: qHTS assay to identify novel small-molecules to repurpose for Merkel cell carcinoma treatment (AID 1296009). Particulars: MCC and control cell lines, CellTiter-Glo viability, 72 h; at 44.8 µM (top of the series) unless noted. The essentials: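 Viability readout: ATP luminescence (CellTiter-Glo) after 72 hr drug exposure at 37 degree celsius. Dose-response format was 8 points for NPC and 11 points for MIPE; data normalized to in-plate controls.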
On the technique in general: qHTS replaces the single test concentration by a dilution series.
Further: nearly all actives have a fitted effect of over 60% in size.

Consider `C=CCNc1nc(NCC=C)nc(N2CCN(C(c3ccc(F)cc3)c3ccc(F)cc3)CC2)n1`, for which the max response with CRL-7250 is -3.37%; in the assay on HaCat [1] it was 2.53%; in the assay with NIH3T3 it was -15.1%. The Potency in the assay with HEK293 is 8.41 µM (active).
For `Cc1ccc2c(Cl)cc(Cl)c(O)c2n1`, the max response was -1.98% in the assay with CRL-7250, -23.5% in the assay on HEK293, -10% in the assay with HaCat [1] and 2.93% in the assay with NIH3T3.
As to `Nc1ccc([N+](=O)[O-])c(C(F)(F)F)c1`, the results for the max response with CRL-7250, with HEK293 and with NIH3T3 were 1.39%, 4.93% and 0.447%, respectively. Besides, the compound was classed as inactive in the assay with HaCat [1] and in the assay on HACAT [2].
`CC(C)(C)C1CCC(CC2=C(O)c3ccccc3C(=O)C2=O)CC1` (configuration not stated): the max response in the assay on CRL-7250 was -5.3%; with HEK293, 0.617%; in the assay on HaCat [1] it was -2.75%; in the assay with NIH3T3, -2.94%.
On to `N#Cc1cc(NC(=O)C(=O)O)c(Cl)c(NC(=O)C(=O)O)c1`, for which, in the assay on CRL-7250, the result was inactive. In addition, the max response with HEK293 is -3.47%; with HaCat [1], -3.53%; in the assay on NIH3T3 it was -0.466%.
For `CC(=O)N(CC(=O)N(C)C)c1ccccc1`, the max response in the assay with CRL-7250 was -29.6%; in the assay with HEK293, -63.5%; with HaCat [1], -4.61%; with NIH3T3, 1.94%.
In the case of `CCCCN(CCCC)C(C(N)=O)c1ccc(OC)cc1` (configuration not stated), the compound was called inactive with CRL-7250 and in the assay on NIH3T3. Also, the max response in the assay with HEK293 is -5.09%; in the assay on HaCat [1] it was 2.19%.
Turning to `Nc1ccc(C(=O)OCC(O)CO)cc1` (configuration not stated), the max response was -0.994% with CRL-7250, -11.2% in the assay with HEK293, -8.17% in the assay with HaCat [1] and 2.44% in the assay on NIH3T3.
Regarding `O=C(O)Cn1c(=O)n(Cc2ccc(Br)cc2F)c(=O)c2ccc(Cl)cc21`, the call in the assay on CRL-7250, in the assay on HEK293 and in the assay with NIH3T3 was inactive. Moreover, the max response in the assay with HaCat [1] is 0.662%.
Regarding `C/C(=C1\CCOC(=O)S1)N(C=O)Cc1cnc(C)nc1N`, the max response is -21.8% in the assay on CRL-7250, -12.5% with HEK293, 0.182% with HaCat [1] and 0.237% in the assay on NIH3T3.
`CC(=O)c1cc2ccccc2s1`: the max response is -0.976% with CRL-7250, -8.14% in the assay on HEK293, -0.924% in the assay with HaCat [1] and 1.18% in the assay on NIH3T3.
Regarding `Fc1ccc(C(c2ccc(F)cc2)N2CCNCC2)cc1`, the call in the assay with CRL-7250 was inactive. For the same compound, the max response was -6.69% in the assay on HEK293, -17.9% in the assay on HaCat [1] and -2.81% in the assay on NIH3T3.
Turning to `OC1(c2ccccc2)CCNCC1`, the max response in the assay with CRL-7250 is 0.914%; with HEK293, 1.58%; with HaCat [1], -1.01%. For the same compound, in the assay on NIH3T3, the outcome was inactive.
As to `CC[C@@]1(O)C(=O)OCc2c1cc1n(c2=O)Cc2c-1nc1ccccc1c2/C=N/OC(C)(C)C`, the Potency in the assay with CRL-7250 is 1.19 µM (active); with HEK293 it was 0.0211 µM (active); in the assay with HaCat [1], 0.0422 µM (active); with NIH3T3 it was 0.266 µM (active).
As to `Nc1nc(=O)n([C@@H]2O[C@H](CO)[C@@H](O)[C@@H]2F)cc1I`, the max response in the assay on CRL-7250 is -26.4%; with HaCat [1] it was 3.07%; with NIH3T3 it was -21.4%. The call in the assay on HEK293 was inactive.
As to `O=C(O)CCC(=O)OC[C@@H](NC(=O)C(Cl)Cl)[C@H](O)c1ccc([N+](=O)[O-])cc1`, the max response was -4.73% in the assay on CRL-7250, -21.8% in the assay with HEK293, 0.154% with HaCat [1] and -0.147% with NIH3T3.
For the compound `NC(=O)NC1N=C([O][Al])NC1=O` (configuration not stated), the compound was called inactive in the assay with CRL-7250 and in the assay with HEK293. For the same compound, the max response in the assay on HaCat [1] was 3.4%; with NIH3T3, 1.11%.
As to `Cc1nc2n(c(=O)c1CCN1CCC(C(=O)c3ccc(F)cc3)CC1)CCS2`, the values for the Potency in the assay with CRL-7250 and in the assay with HEK293 were 9.44 µM (active) and 8.41 µM (active), respectively. Besides, the max response in the assay on HaCat [1] was 1.44%; in the assay with NIH3T3 it was -4.75%.
As for `CC(=O)/C=C/C=C1/C2CCC(C2)C1(C)C` (configuration not stated), the max response in the assay on CRL-7250 was -8.75%; in the assay on HEK293, -13.1%; in the assay on HaCat [1] it was -7.21%; in the assay on NIH3T3, -0.501%.
Turning to `COC(=O)c1cc(Cl)c(NC(C)=O)cc1OC`, the max response with CRL-7250 was 2.72%; with HEK293, -2.05%. The outcome in the assay with HaCat [1], with NIH3T3 and with HACAT [2] was inactive.
Take `CC(C)(C)c1cc(C=O)cc(C(C)(C)C)c1O`: the max response in the assay with CRL-7250 was 4.77%; in the assay with HEK293, 3.28%; in the assay on NIH3T3, 1.57%. For the same compound, the outcome with HaCat [1] and with HACAT [2] was inactive.
Take `CCCCC(O)/C=C(C)/C=C/C=C/C(=O)N1CCCC1=O` (configuration not stated): the results for the max response in the assay with CRL-7250 and in the assay on HEK293 were 0.43% and 1.86%, respectively. The result in the assay on HaCat [1], in the assay on NIH3T3 and in the assay on HACAT [2] was inactive.
On to `CCCC(=O)OCOC(=O)C1=C(C)NC(C)=C(C(=O)OC)C1c1cccc(Cl)c1Cl` (configuration not stated), for which the max response in the assay on CRL-7250 was 4.76%; in the assay with HEK293, 0.879%; in the assay with NIH3T3, 0.493%. The compound was classed as inactive in the assay with HaCat [1] and in the assay on HACAT [2].
For the compound `CC(=O)O[C@@H]1CC2C3CCc4cc(OC(=O)c5ccccc5)ccc4C3CCC2(C)[C@H]1OC(C)=O` (some centres not stated), the max response in the assay on CRL-7250 was -8.96%; in the assay on NIH3T3, 3.57%. In addition, the call in the assay with HEK293, in the assay on HaCat [1] and with HACAT [2] was inactive.
As for `CO[C@@H]1[C@@H](O[C@@H]2O[C@H](C)[C@@H](O[C@H]3C[C@@](C)(O)[C@@H](O)[C@H](C)O3)[C@H](N(C)C)[C@H]2O)[C@@H](CC=O)C[C@@H](C)[C@@H](O[C@@H]2CC[C@H](N(C)C)[C@@H](C)O2)/C=C/C=C/C[C@@H](C)OC(=O)C[C@H]1OC(C)=O`, the result with CRL-7250, in the assay with HaCat [1] and in the assay on HACAT [2] was inactive. The Potency in the assay with HEK293 is 8.41 µM (active). In addition, the max response in the assay on NIH3T3 is -2.54%.
